{"source": "paper PMC6792352", "about": "“Limited Chemical Structural Diversity Found to Modulate Thyroid Hormone Receptor in the Tox21 Chemical Library” (Environmental Health Perspectives, 2019)", "note": "Counter-ions that a name gives are not always drawn."}
{"tested_on": "thyroid hormone receptor (endogenous TRα and TRβ)", "parameters": "species or system GH3-TRE-Luc (rat pituitary); GH3-TRE-Luc luciferase reporter, antagonist mode against 1 nM T3, loss of signal, qHTS", "settings": "read-out: Average AC50 (uM) GH3-TRE-Antag, antagonist mode, 1 nM T3, no GH3 cytotoxicity hit", "units": {"AC50": "µM"}}
{"smiles": "C=CC(=O)OCCOC(=O)CCC(=O)O", "note": "[4-[2-(Acryloyloxy)ethoxy]-4-oxobutanoic acid]", "AC50": 73}
{"smiles": "Nc1ccc(N)c(Cl)c1", "note": "[2-Chloro-1,4-diaminobenzene sulfate]", "AC50": 50.5}
{"smiles": "CN1CCCN=C1COC(=O)C(O)(c1ccccc1)C1CCCCC1", "note": "(stereo not shown) [Oxyphencyclimine hydrochloride]", "AC50": 43.3}
{"smiles": "O=C(Nc1ccc(/C=C/c2ccc(NC(=O)c3cc(S(=O)(=O)O)c4cccnc4c3O)cc2S(=O)(=O)O)c(S(=O)(=O)O)c1)c1cc(S(=O)(=O)O)c2cccnc2c1O", "note": "[Ubistatin A]", "AC50": 27.4}
{"smiles": "O=C(O)Cn1c(C(=O)Nc2nc(-c3ccccc3Cl)cs2)cc2ccccc21", "note": "[Lintitript]", "AC50": "> 50"}
{"smiles": "CCCCOCCOC(=O)c1ccccc1C(=O)OCCOCCCC", "note": "[Bis(2-butoxyethyl) phthalate]", "AC50": 67.1}
{"smiles": "Oc1ccc2c(c1)-c1ccccc1C2", "note": "[3-Hydroxyfluorene]", "AC50": 91.5}
{"smiles": "c1ccc(-c2nc[nH]c2-c2ccccc2)cc1", "note": "[4,5-Diphenylimidazole]", "AC50": 24.1}
{"smiles": "Cl/C=C\\C[N+]12CN3CN(CN(C3)C1)C2", "note": "[Chloroallyl methenamine chloride]", "AC50": 89.1}
{"smiles": "c1ccc(P(c2ccccc2)c2ccccc2)cc1", "note": "[Triphenylphosphine]", "AC50": "> 90"}
{"smiles": "C=C(C)CN(CC)c1c([N+](=O)[O-])cc(C(F)(F)F)cc1[N+](=O)[O-]", "note": "[Ethalfluralin]", "AC50": "> 90"}
{"smiles": "CC(=O)[C@H]1[C@H](C#N)C[C@H]2[C@@H]3CC=C4C[C@@H](O)CC[C@]4(C)[C@H]3CC[C@@]21C", "note": "[Pregnenolone carbonitrile]", "AC50": 13.1}
{"smiles": "COc1ccc(Nc2ccccc2)c(C)c1", "note": "[4-Methoxy-2-methyl-N-phenylaniline]", "AC50": 52.5}
{"smiles": "O=C(c1ccc(O)cc1O)c1ccc(O)cc1O", "note": "[2,2',4,4'-Tetrahydroxybenzophenone]", "AC50": 39.2}
{"smiles": "O=C(O)[C@@H]1[C@H](C(=O)O)[C@H]2CC[C@@H]1O2", "note": "[Endothal]", "AC50": 77.2}
{"smiles": "O=C(O)COc1cc(Cl)c(Cl)cc1Cl", "note": "[2,4,5-Trichlorophenoxyacetic acid]", "AC50": 70.6}
{"smiles": "C[C@H]1O[C@@H](O[C@H]2[C@@H](O)C[C@H](O[C@H]3[C@@H](O)C[C@H](O[C@H]4CC[C@@]5(C)[C@H](CC[C@@H]6[C@@H]5CC[C@]5(C)[C@@H](C7=CC(=O)OC7)CC[C@]65O)C4)O[C@@H]3C)O[C@@H]2C)C[C@H](O)[C@@H]1O", "note": "[Digitoxin]", "AC50": 40}
{"smiles": "CCOc1ccc(Cc2nccc3cc(OCC)c(OCC)cc23)cc1OCC", "note": "[Ethaverine hydrochloride]", "AC50": 8.58}
{"smiles": "O=[N+]([O-])c1c(Cl)c(Cl)c(Cl)c(Cl)c1Cl", "note": "[Pentachloronitrobenzene]", "AC50": "> 90"}
{"smiles": "O=c1oc2ccccc2c(O)c1Cc1c(O)c2ccccc2oc1=O", "note": "[Dicumarol]", "AC50": 12.7}
{"smiles": "N#Cc1cc(Br)c(O)c(Br)c1", "note": "[Bromoxynil]", "AC50": 69.3}
{"smiles": "O=P(c1ccccc1)(c1ccccc1)c1ccccc1", "note": "[Triphenylphosphine oxide]", "AC50": 58.7}
{"smiles": "CCC(=O)/C=C/c1ccc(OC)cc1", "note": "[1-(4-Methoxyphenyl)-1-pentene-3-one]", "AC50": 79.8}
{"smiles": "C=CCOC(=O)/C=C\\C(=O)OCC=C", "note": "[Diprop-2-en-1-yl (2Z)-but-2-enedioate]", "AC50": 79.2}
{"smiles": "COC(=O)NC(=S)Nc1ccccc1NC(=S)NC(=O)OC", "note": "[Thiophanate-methyl]", "AC50": 78.1}
{"smiles": "Clc1cc(C(Cl)(Cl)Cl)cnc1Cl", "note": "[2,3-Dichloro-5-(trichloromethyl)pyridine]", "AC50": 40.5}
{"smiles": "O=c1c(-c2ccc(O)cc2)coc2cc(O)ccc12", "note": "[Daidzein]", "AC50": 87.6}
{"smiles": "Cc1oc(=O)oc1CN1CCN(c2cc3c(cc2F)c(=O)c(C(=O)O)c2n3C(C)S2)CC1", "note": "(stereo not shown) [Prulifloxacin]", "AC50": "> 50"}
{"smiles": "C[C@]12C=CC(=O)N[C@@H]1CC[C@@H]1[C@@H]2CC[C@]2(C)[C@@H](C(=O)Nc3cc(C(F)(F)F)ccc3C(F)(F)F)CC[C@@H]12", "note": "[Dutasteride]", "AC50": 3.44}
{"smiles": "CCCCOc1cc(C(=O)OCCN(CC)CC)ccc1N", "note": "[Benoxinate hydrochloride]", "AC50": 11.8}
{"smiles": "CCCCCc1ccc(N)cc1", "note": "[4-Pentylaniline]", "AC50": 47.1}
{"smiles": "CC(C)(C)c1cccc(C(C)(C)C)c1O", "note": "[2,6-Di-tert-butylphenol]", "AC50": 25.4}
{"smiles": "CC/C=C\\CCOC(=O)c1ccccc1", "note": "[(3Z)-Hex-3-en-1-yl benzoate]", "AC50": 73.9}
{"smiles": "CCCCCCC(=O)O[C@H]1CC[C@H]2[C@@H]3CCc4cc(O)ccc4[C@H]3CC[C@]12C", "note": "[Estradiol enanthate]", "AC50": 18.9}
